Screening results as filed in PubChem.
A3A deaminase = APOBEC3A ssDNA deaminase inhibitors, primary screen, selectivity assay for APOBEC3G inhibitor project, biochemical, FAM/TAMRA oligo cleavage fluorescence. recombinant A3A, FAM/TAMRA ssDNA deamination fluorescence. inhibition, % at 20 µM. hit rate 0.41% among 330,000. AID 493011, 2011. DNA dC->dU-editing enzyme APOBEC-3A (Homo sapiens), P31941;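 active means at least 40% inhibition at 20 µM here, with at most 30% in a related deaminase screen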
CendR NRP1 mod = modulators of CendR peptide binding to NRP-1, primary screen, biochemical, fluorescence polarization, uHTS; AID 602438, 2012; Neuropilin-1 (Homo sapiens), O14786; hit rate 0.85% among 360,000; FAM-RPARPAR peptide binding to NRP-1; inhibition, % at 25 µM;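 active means inhibition or corrected inhibition above about 18%, plus a signal ratio from 0.5 to 1.5, limit read from the data, passing the limit was not always enough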
ADAM17 inh = ADAM17 inhibitors, primary screen, biochemical, QFRET; Disintegrin and metalloproteinase domain-containing protein 17 (Homo sapiens), P78536; recombinant ADAM17, EDANS/DABCYL FRET peptide cleavage; inhibition, % at 6.95 µM; hit rate 0.83% among 370,000; AID 720648, 2013;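 active means inhibition above the mean of compounds lying between control limits plus 3 SD, set per campaign, cut at about 8.5% in these data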
A3G deaminase = APOBEC3G DNA deaminase inhibitors, primary screen, biochemical, fluorescence, single-stranded DNA substrate, uHTS | recombinant A3G, ssDNA deamination FAM/TAMRA fluorescence | hit rate 0.28% among 330,000 | inhibition, % at 20 µM;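 active means inhibition of at least 40% at 20 µM, with no more than 30% in the related APOBEC3A deaminase screen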
ADAM10 inh = human ADAM10 inhibitors, primary screen, biochemical, QFRET, HTS | hit rate 0.62% among 370,000 | recombinant ADAM10, EDANS/DABCYL FRET peptide cleavage, 3 h | Disintegrin and metalloproteinase domain-containing protein 10 (Homo sapiens), O14672 | inhibition, % at 7 µM;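 active means inhibition above a per-campaign cutoff equal to the mean of compounds falling between control-based bounds plus 3 SD, cut at about 20% in these data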
Target sequence (O14672 214-748 limits assumed): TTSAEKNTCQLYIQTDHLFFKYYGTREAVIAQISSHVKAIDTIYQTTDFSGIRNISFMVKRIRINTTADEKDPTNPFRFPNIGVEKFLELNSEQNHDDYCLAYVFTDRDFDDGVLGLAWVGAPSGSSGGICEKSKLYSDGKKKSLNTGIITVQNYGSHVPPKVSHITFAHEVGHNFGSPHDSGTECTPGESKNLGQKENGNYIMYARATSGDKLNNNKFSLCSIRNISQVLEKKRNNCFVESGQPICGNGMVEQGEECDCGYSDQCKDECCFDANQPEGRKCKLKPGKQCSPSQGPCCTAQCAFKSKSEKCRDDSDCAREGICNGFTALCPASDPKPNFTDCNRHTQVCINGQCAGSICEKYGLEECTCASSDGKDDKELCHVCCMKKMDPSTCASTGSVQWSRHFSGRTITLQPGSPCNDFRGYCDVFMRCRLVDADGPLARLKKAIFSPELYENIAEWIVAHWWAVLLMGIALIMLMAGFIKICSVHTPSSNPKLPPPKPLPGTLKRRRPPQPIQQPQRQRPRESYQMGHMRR
Numbers stand for hits; i = inactive; nt = not tested or not shown. Sampled rows, rich in hits. Any-hit rate of the full collection: about 2.4%.

SMILES	A3A deaminase	CendR NRP1 mod	ADAM17 inh	A3G deaminase	ADAM10 inh
O=C(NC1CC1)c1ccc(COc2ccc(F)cc2)o1	i	24.7	i	i	i
CCNc1c([N+](=O)[O-])ncn1C	i	31.5	i	i	i
CC(C)(C)c1ccc(S(=O)(=O)NC(=O)C2(C)CCN2C(=O)Cc2ccccc2Cl)cc1 (stereo not given)	nt	i	i	nt	i
COCC(=O)N1CC[C@H]2[C@@H]1c1cc(-c3cccc(OC)c3)ccc1N(C)[C@H]2CO	nt	nt	i	nt	i
C=CCN1C(=O)/C(=C2/Sc3ccccc3N2CCCS(=O)(=O)O)SC1=S	i	i	i	i	i
CN(Cc1ccccc1)C(=O)[C@@H]1CCCN1C(=O)[C@@H]1CCCN1C(=O)c1cccc(Cl)c1	nt	22.1	i	nt	i
CC1(C(=O)NS(=O)(=O)c2ccccc2)CCN1C(=O)c1ccc(C2CCCCC2)cc1 (stereo not given)	nt	i	i	nt	i
CC(=O)Nc1ccccc1C(=O)C(=O)O	i	26	i	i	i
CCCCS(=O)(=O)NCC1CCN(C(=O)C(=O)c2cc3ccccc3o2)CC1	nt	nt	i	nt	i
COc1cc(O)cc2cc3c(c(O)c12)C(=O)CC(C)(O)O3 (stereo not given)	i	38	i	i	i
O=C(Cc1c[nH]c2ccccc12)Nc1ccc(Nc2cccnc2)c(-c2ccc(Cl)c(Cl)c2)c1	nt	nt	i	nt	i
C=CCN1C(=O)[C@H](CC(=O)NCCCCc2ccccc2)[C@@]2(C(=O)OCC)CCCC=C12	nt	nt	i	nt	i
COc1ccc(C2CC(=O)C=C(NC3CCCC3)C2)cc1 (stereo not given)	i	29.0	i	i	i
CCCCCCCCCCCCN1[C@@H](CC(=O)OC)c2cc(F)ccc2S1(=O)=O	i	26	i	i	i
COc1ccc(C2/C=C\CN3CCC[C@H]3C(=O)N2Cc2ccc(F)cc2)cc1 (stereo not given in full)	i	i	i	i	i
Cc1ccc(C(=O)CCC(=O)Nc2cccc(C(F)(F)F)c2)cc1	i	26	i	i	i
O=C(Nc1ccc(Cl)cc1)c1cc(S(=O)(=O)Nc2ccccn2)ccc1Cl	i	24	i	i	i
COc1ccc([C@H]2/C=C\CN(S(C)(=O)=O)[C@@H](C)C(=O)N2Cc2ccc(F)cc2)cc1	i	22	i	i	i
Cc1nc2ccc(NC(=O)c3cc(S(=O)(=O)N4CCOCC4)ccc3C)cc2s1	i	i	i	i	i
c1ccc(CNC2CC3CCC2C3)cc1 (stereo not given)	nt	24	i	nt	i
CC(C)C[C@H](NC(=O)c1[nH]cnc1C(=O)N[C@@H](Cc1ccccc1)C(=O)OCc1ccccc1)C(=O)OCc1ccccc1	i	20	i	i	i
O=C(O)/C=C/C(=O)Nc1ccc(OCc2ccccc2)cc1	i	22.1	i	i	i
O=C(CN(C(=O)CCC(=O)Nc1ccccn1)c1ccc2c(c1)OCO2)NCc1ccco1	i	22	i	i	i
CC(C)C(N)c1csc(NC(=O)Nc2cccc(C(F)(F)F)c2)n1 (stereo not given)	nt	24	i	nt	i
COc1cccc2c1NC(C(=O)O)C1CC=CC21 (stereo not given)	i	42	nt	i	nt
SMILES	A3A deaminase	CendR NRP1 mod	ADAM17 inh	A3G deaminase	ADAM10 inh
C=C[C@]12CC[C@H](OC(C)=O)CC1=CCC1C2CC[C@@]2(C)C1CCC21OCCO1 (stereo not given in full)	nt	22	i	nt	i
Clc1ccccc1OCc1nn[nH]n1	i	30	i	i	i
Cc1ccc(S(=O)(=O)CC(=O)NCc2ccccc2)cc1	i	i	i	i	i
Cc1cccc(NC(=O)OC2CC3CC2[C@H]2CCCCN2C3)c1 (stereo not given in full)	nt	nt	i	nt	i
CN(Cc1ccccc1)C(=O)[C@@H]1CCCN1C(=O)[C@@H]1CCCN1C(=O)c1ccccc1	nt	i	i	nt	i
CN(CC(=O)Nc1ccc(F)cc1)C(=O)c1ccc(OCc2cn3ccccc3n2)cc1	i	27	i	i	i
CC(C)C[C@H](NC(=O)c1nc[nH]c1C(=O)N[C@@H](CC(C)C)C(=O)OCc1ccccc1)C(=O)OCc1ccccc1	i	i	i	i	i
CCOC(=O)c1csc(NC(=O)C2CCCN(S(=O)(=O)c3cccs3)C2)n1 (stereo not given)	nt	nt	i	nt	i
Cc1ccc(N2CC(C(=O)Nc3ccc(S(=O)(=O)N4CCOCC4)cc3)CC2=O)cc1Cl (stereo not given)	i	i	i	i	i
Cc1ccc(CNC(=O)CS(=O)(=O)CC(=O)O)cc1	i	21.1	i	i	i
CCN(CC)S(=O)(=O)c1cc(NC(=O)COC(=O)CCC(=O)c2cccs2)ccc1C	i	26.1	i	i	i
CCOc1ccc(CCNC(=O)c2cc3sccc3n2Cc2ccccc2)cc1OCC	nt	nt	i	nt	i
COC(=O)[C@@]12C[C@@H](CC(=O)NCc3cccc4ccccc34)C(=O)N(Cc3cccc4ccccc34)C1=CCC(C)(C)C2	nt	i	i	nt	i
CCOc1cc(C(c2c(O)nc(SC)[nH]c2=O)c2c(O)nc(SC)[nH]c2=O)ccc1O	i	30	i	i	i
CCn1c2ccccc2c2cc(NC(=O)COC(=O)c3cc(F)ccc3F)ccc21	nt	nt	i	nt	i
C=C1C[C@@]23CCC4[C@@](C)(CCC[C@@]4(C)C(=O)O)C2CC[C@]1(O)C3 (stereo not given in full)	i	32	i	i	i
CSc1ncnc2[nH]ncc12	nt	i	i	nt	i
O=C(CCCOc1ccccc1)N1CCc2ccccc2C1	i	i	i	i	i
CSc1ccccc1NC(=O)CN(c1cc(C)cc(C)c1)S(C)(=O)=O	i	i	i	i	i
Fc1ccc(Cn2ccc3ccc(-c4ccc5ccn(Cc6ccccc6)c5c4)cc32)cc1	nt	nt	i	nt	i
CCC(C)(C)c1ccc(Oc2cccc(C(=O)O)c2)cc1	i	i	i	i	i
CS(=O)(=O)N1CCN(CC2CC3C=CC2C3)CC1 (stereo not given)	i	i	i	i	i
CC(C)CCn1c(Oc2ccc(Cl)cc2)nc2c1c(=O)n(C)c(=O)n2C	i	26.2	i	i	i
Cc1ccc(Oc2nnc(-c3ccc(C)cc3)c3ccccc23)cc1	i	29	i	i	i
CCN(CC)S(=O)(=O)c1ccc(N2CCOCC2)c(NC(=O)c2ccc(N3CCCC3=O)cc2)c1	i	i	i	i	i
